# Test results taken from the supplement of paper PMC4466140.
# Target: AgAbp1
# Assay: SPOT peptide array binding signal intensity (averaged, normalized) (arbitrary units (background-subtracted, floor 0; scale differs between SH3 domains)); higher = stronger binding of the SH3 domain to the peptide
# Summary of the method: (§1)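 Cellulose membranes carried synthetic 15-mer peptides with cysteines swapped for serines. These were incubated overnight at 4°C with 10 μg/ml of GST-fused SH3 domains from four yeast species in TBS-based blocking buffer. Binding signal, detected with anti-GST antibody and quantified in Genespotter, is the normalized, background-subtracted spot intensity averaged over replicates, in arbitrary units specific to each domain.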
row,Binder,SPOT peptide array binding signal intensity
1,DFTLPPPPPPPGLDE,5

# Target: AgBbc1
# Assay: as above
# Summary of the method: as §1
row,Binder,SPOT peptide array binding signal intensity
1,DFTLPPPPPPPGLDE,≤ 0

# Target: AgBem1-D1
# Assay: as above
# Summary of the method: as §1
row,Binder,SPOT peptide array binding signal intensity
1,DFTLPPPPPPPGLDE,≤ 0

# Target: AgBzz1-D1
# Assay: as above
# Summary of the method: as §1
row,Binder,SPOT peptide array binding signal intensity
1,DFTLPPPPPPPGLDE,≤ 0

# Target: AgBzz1-D2
# Assay: as above
# Summary of the method: as §1
row,Binder,SPOT peptide array binding signal intensity
1,DFTLPPPPPPPGLDE,≤ 0

# Target: AgCyk3
# Assay: as above
# Summary of the method: as §1
row,Binder,SPOT peptide array binding signal intensity
1,DFTLPPPPPPPGLDE,≤ 0

# Target: AgFus1
# Assay: as above
# Summary of the method: as §1
row,Binder,SPOT peptide array binding signal intensity
1,DFTLPPPPPPPGLDE,≤ 0

# Target: AgHof1
# Assay: as above
# Summary of the method: as §1
row,Binder,SPOT peptide array binding signal intensity
1,DFTLPPPPPPPGLDE,57.5

# Target: AgHse1
# Assay: as above
# Summary of the method: as §1
row,Binder,SPOT peptide array binding signal intensity
1,DFTLPPPPPPPGLDE,≤ 0

# Target: AgLsb1
# Assay: as above
# Summary of the method: as §1
row,Binder,SPOT peptide array binding signal intensity
1,DFTLPPPPPPPGLDE,2

# Target: AgLsb4
# Assay: as above
# Summary of the method: as §1
row,Binder,SPOT peptide array binding signal intensity
1,DFTLPPPPPPPGLDE,≤ 0

# Target: AgMyo5
# Assay: as above
# Summary of the method: as §1
row,Binder,SPOT peptide array binding signal intensity
1,DFTLPPPPPPPGLDE,1550

# Target: AgNbp2
# Assay: as above
# Summary of the method: as §1
row,Binder,SPOT peptide array binding signal intensity
1,DFTLPPPPPPPGLDE,32.5

# Target: AgRvs167
# Assay: as above
# Summary of the method: as §1
row,Binder,SPOT peptide array binding signal intensity
1,DFTLPPPPPPPGLDE,1.67

# Target: AgSho1
# Assay: as above
# Summary of the method: as §1
row,Binder,SPOT peptide array binding signal intensity
1,DFTLPPPPPPPGLDE,2

# Target: AgSla1-D1-D2
# Assay: as above
# Summary of the method: as §1
row,Binder,SPOT peptide array binding signal intensity
1,DFTLPPPPPPPGLDE,1

# Target: AgSla1-D3
# Assay: as above
# Summary of the method: as §1
row,Binder,SPOT peptide array binding signal intensity
1,DFTLPPPPPPPGLDE,0.5

# Target: CaAbp1-D1
# Assay: as above
# Summary of the method: as §1
row,Binder,SPOT peptide array binding signal intensity
1,DFTLPPPPPPPGLDE,≤ 0

# Target: CaAbp1-D2
# Assay: as above
# Summary of the method: as §1
row,Binder,SPOT peptide array binding signal intensity
1,DFTLPPPPPPPGLDE,≤ 0

# Target: CaBbc1
# Assay: as above
# Summary of the method: as §1
row,Binder,SPOT peptide array binding signal intensity
1,DFTLPPPPPPPGLDE,≤ 0

# Target: CaBem1-D1
# Assay: as above
# Summary of the method: as §1
row,Binder,SPOT peptide array binding signal intensity
1,DFTLPPPPPPPGLDE,0.5

# Target: CaBzz1-D1
# Assay: as above
# Summary of the method: as §1
row,Binder,SPOT peptide array binding signal intensity
1,DFTLPPPPPPPGLDE,136

# Target: CaBzz1-D2
# Assay: as above
# Summary of the method: as §1
row,Binder,SPOT peptide array binding signal intensity
1,DFTLPPPPPPPGLDE,5.5

# Target: CaCyk3
# Assay: as above
# Summary of the method: as §1
row,Binder,SPOT peptide array binding signal intensity
1,DFTLPPPPPPPGLDE,≤ 0

# Target: CaFus1
# Assay: as above
# Summary of the method: as §1
row,Binder,SPOT peptide array binding signal intensity
1,DFTLPPPPPPPGLDE,≤ 0

# Target: CaHof1
# Assay: as above
# Summary of the method: as §1
row,Binder,SPOT peptide array binding signal intensity
1,DFTLPPPPPPPGLDE,≤ 0

# Target: CaHse1
# Assay: as above
# Summary of the method: as §1
row,Binder,SPOT peptide array binding signal intensity
1,DFTLPPPPPPPGLDE,≤ 0

# Target: CaLsb1
# Assay: as above
# Summary of the method: as §1
row,Binder,SPOT peptide array binding signal intensity
1,DFTLPPPPPPPGLDE,0.5

# Target: CaLsb4
# Assay: as above
# Summary of the method: as §1
row,Binder,SPOT peptide array binding signal intensity
1,DFTLPPPPPPPGLDE,≤ 0

# Target: CaMyo5
# Assay: as above
# Summary of the method: as §1
row,Binder,SPOT peptide array binding signal intensity
1,DFTLPPPPPPPGLDE,8

# Target: CaNbp2
# Assay: as above
# Summary of the method: as §1
row,Binder,SPOT peptide array binding signal intensity
1,DFTLPPPPPPPGLDE,20

# Target: CaRvs167
# Assay: as above
# Summary of the method: as §1
row,Binder,SPOT peptide array binding signal intensity
1,DFTLPPPPPPPGLDE,≤ 0

# Target: CaRvs167-3
# Assay: as above
# Summary of the method: as §1
row,Binder,SPOT peptide array binding signal intensity
1,DFTLPPPPPPPGLDE,≤ 0

# Target: CaSho1
# Assay: as above
# Summary of the method: as §1
row,Binder,SPOT peptide array binding signal intensity
1,DFTLPPPPPPPGLDE,≤ 0

# Target: CaSla1-D1-D2
# Assay: as above
# Summary of the method: as §1
row,Binder,SPOT peptide array binding signal intensity
1,DFTLPPPPPPPGLDE,≤ 0

# Target: CaSla1-D3
# Assay: as above
# Summary of the method: as §1
row,Binder,SPOT peptide array binding signal intensity
1,DFTLPPPPPPPGLDE,≤ 0

# Target: ScAbp1
# Assay: as above
# Summary of the method: as §1
row,Binder,SPOT peptide array binding signal intensity
1,DFTLPPPPPPPGLDE,≤ 0

# Target: ScBbc1
# Assay: as above
# Summary of the method: as §1
row,Binder,SPOT peptide array binding signal intensity
1,DFTLPPPPPPPGLDE,≤ 0

# Target: ScBem1-D1
# Assay: as above
# Summary of the method: as §1
row,Binder,SPOT peptide array binding signal intensity
1,DFTLPPPPPPPGLDE,≤ 0

# Target: ScBzz1-D1
# Assay: as above
# Summary of the method: as §1
row,Binder,SPOT peptide array binding signal intensity
1,DFTLPPPPPPPGLDE,≤ 0

# Target: ScBzz1-D2
# Assay: as above
# Summary of the method: as §1
row,Binder,SPOT peptide array binding signal intensity
1,DFTLPPPPPPPGLDE,1

# Target: ScCyk3
# Assay: as above
# Summary of the method: as §1
row,Binder,SPOT peptide array binding signal intensity
1,DFTLPPPPPPPGLDE,0.5

# Target: ScFus1
# Assay: as above
# Summary of the method: as §1
row,Binder,SPOT peptide array binding signal intensity
1,DFTLPPPPPPPGLDE,3

# Target: ScHof1
# Assay: as above
# Summary of the method: as §1
row,Binder,SPOT peptide array binding signal intensity
1,DFTLPPPPPPPGLDE,14.8

# Target: ScHse1
# Assay: as above
# Summary of the method: as §1
row,Binder,SPOT peptide array binding signal intensity
1,DFTLPPPPPPPGLDE,≤ 0

# Target: ScLsb1
# Assay: as above
# Summary of the method: as §1
row,Binder,SPOT peptide array binding signal intensity
1,DFTLPPPPPPPGLDE,≤ 0

# Target: ScLsb2
# Assay: as above
# Summary of the method: as §1
row,Binder,SPOT peptide array binding signal intensity
1,DFTLPPPPPPPGLDE,3.5

# Target: ScLsb3
# Assay: as above
# Summary of the method: as §1
row,Binder,SPOT peptide array binding signal intensity
1,DFTLPPPPPPPGLDE,≤ 0

# Target: ScLsb4
# Assay: as above
# Summary of the method: as §1
row,Binder,SPOT peptide array binding signal intensity
1,DFTLPPPPPPPGLDE,≤ 0

# Target: ScMyo3
# Assay: as above
# Summary of the method: as §1
row,Binder,SPOT peptide array binding signal intensity
1,DFTLPPPPPPPGLDE,2030

# Target: ScMyo5
# Assay: as above
# Summary of the method: as §1
row,Binder,SPOT peptide array binding signal intensity
1,DFTLPPPPPPPGLDE,1990

# Target: ScNbp2
# Assay: as above
# Summary of the method: as §1
row,Binder,SPOT peptide array binding signal intensity
1,DFTLPPPPPPPGLDE,18

# Target: ScPex13
# Assay: as above
# Summary of the method: as §1
row,Binder,SPOT peptide array binding signal intensity
1,DFTLPPPPPPPGLDE,≤ 0

# Target: ScRvs167
# Assay: as above
# Summary of the method: as §1
row,Binder,SPOT peptide array binding signal intensity
1,DFTLPPPPPPPGLDE,3.33

# Target: ScSho1
# Assay: as above
# Summary of the method: as §1
row,Binder,SPOT peptide array binding signal intensity
1,DFTLPPPPPPPGLDE,≤ 0

# Target: ScSla1-D1-D2
# Assay: as above
# Summary of the method: as §1
row,Binder,SPOT peptide array binding signal intensity
1,DFTLPPPPPPPGLDE,≤ 0

# Target: ScSla1-D3
# Assay: as above
# Summary of the method: as §1
row,Binder,SPOT peptide array binding signal intensity
1,DFTLPPPPPPPGLDE,≤ 0

# Target: SpAbp1-D1
# Assay: as above
# Summary of the method: as §1
row,Binder,SPOT peptide array binding signal intensity
1,DFTLPPPPPPPGLDE,≤ 0

# Target: SpBbc1
# Assay: as above
# Summary of the method: as §1
row,Binder,SPOT peptide array binding signal intensity
1,DFTLPPPPPPPGLDE,≤ 0

# Target: SpBzz1-D1
# Assay: as above
# Summary of the method: as §1
row,Binder,SPOT peptide array binding signal intensity
1,DFTLPPPPPPPGLDE,1300
